According to ChEMBL document CHEMBL1157539, “Thousands of chemical starting points for antimalarial lead identification” (Nature, 2010):
Where “and” joins values, the source holds several entries; their conditions need not be identical. Equal values may be shown once.

Columns and labels:
Type in all cases: functional
[1] = tested on: Plasmodium falciparum; assay: GSK_TCMDC: Inhibition of Plasmodium falciparum 3D7 in whole red blood cells, using parasite LDH activity as an index of growth. Test compounds present at 2uM
[2] = tested on: Plasmodium falciparum; assay: GSK_TCMDC: Inhibition of Plasmodium falciparum Dd2 in whole red blood cells, using parasite LDH activity as an index of growth. Test compounds present at 2uM
[3] = tested on: HepG2; assay: GSK_TCMDC: Percent inhibition of human HepG2 cell line. Test compounds present at 10uM.

| Structure (SMILES) | Inhibition [1] | Inhibition [2] | Inhibition [3] [%] |
| --- | --- | --- | --- |
| CCCCN(CCCC)Cc1cc(N(C)c2ccc([N+](=O)[O-])cn2)ccc1O.O=C(O)C(=O)O | 98% | 98% |  |
| Cl.c1ccc2c(CNCCCN3CCN(CCCNCc4c5ccccc5cc5ccccc45)CC3)c3ccccc3cc2c1 | 100% | 100% |  |
| Nc1ncc(-c2ccc(F)c(Cl)c2)c(N)n1 | 83% | 0% |  |
| Nc1nc(N)c2c(Oc3ccc(Cl)c(Cl)c3)cccc2n1 | 95% | 22% |  |
| Cc1nc(C)c(-c2ccc(Oc3cc(Cl)cc(Cl)c3)cc2)c(O)c1Br | 96% | 97% |  |
| CCNCCCC(C)Nc1ccnc2cc(Cl)ccc12.O=C(O)C(=O)O (stereo not given) | 100% | 0% |  |
| Cc1nc(N)nc(N)c1-c1ccc(Br)c(Br)c1 | 94% | 1% |  |
| COc1ccccc1-c1nc2c(ccc3nc(N)nc(N)c32)[nH]1 | 100% | 93% |  |
| Nc1nc(N)c(-c2ccccc2)c(=O)[nH]1 | 83% | 0% |  |
| CCC(C)c1cnc2nc(N)nc(N)c2c1C (stereo not given) | 97% | 1% |  |
| N=C(N)NC(=O)Nc1cc(Br)c(Cl)c(C(F)(F)F)c1 | 100% | 91% |  |
| CC(=NNC(S)=NCCc1ccccn1)c1ccccn1 | 100% | 95% |  |
| CC(C)n1c(C(C)(C)C)cc2c3c(N)nc(N)nc3ccc21 | 100% | 99% |  |
| CCN(CC)CCCC(C)Nc1c2ccc(Cl)cc2nc2ccc(OC)cc12.Cl.O (stereo not given) | 100% | 100% |  |
| O=C(Nc1cccc(-c2cccc(-c3nc4ccccc4[nH]3)c2)c1)NC1CC1c1ccccc1 (stereo not given) | 90% and 87% | 22% and 27% |  |
| Cc1c(C(C)(C)C)ccc2nc(N)nc(N)c12 | 89% | 0% |  |
| Cc1ccccc1OCCCc1c(C)nc(N)nc1N | 97% | 1% |  |
| N=C(N)NC(=O)Nc1cc(F)c(Cl)c(Cl)c1 | 100% | 100% |  |
| Cc1nc(C)c(-c2ccc(Oc3ccc(OC(F)(F)F)cc3)cc2)c(OC(=O)c2ccccc2)c1Cl | 97% | 97% |  |

| Structure (SMILES) | Inhibition [1] | Inhibition [2] | Inhibition [3] [%] |
| --- | --- | --- | --- |
| COc1ccc(-c2cnc(N)nc2N)cc1Cl | 84% | 1% |  |
| CCCCNCc1ccc(OCc2cccc(COc3ccc(CNCCCC)cc3I)c2)c(I)c1.Cl | 87% | 13% |  |
| COc1ccc2ncc(F)c(C(O)CN3CCC(NCc4ccc5c(n4)NC(=O)CO5)CC3)c2c1.Cl (stereo not given) | 99% and 100% | 51% and 88% |  |
| CCCCCCCN(Cc1ccc(OC(C)(C)C(=O)OCC)cc1)C(=O)Cc1ccc(F)cc1F | 93% | 95% |  |
| COc1ccccc1/C=C/C(=O)NC1CCC(CCN2CCc3ccc(-c4cc(C)no4)cc3CC2)CC1.Cl (stereo not given) | 95% | 11% | 47 |
| Cl.O=S(=O)(c1cccc(F)c1)c1ccc(Nc2ncnc3cc(Br)sc23)cc1Cl | 86% | 11% | 20 |
| COc1ccc(-c2ccc(NC(=O)c3cccc(Cl)c3)c(F)c2)cc1CNC(C)C.O=C(O)C(F)(F)F | 93% | 14% | 19 |
| O=C(Nc1ccc(Cl)cc1)c1cc(Cl)ccc1NC(=O)C1(c2ccc(Cl)cc2)CCCC1 | 85% | 29% | 13 |
| CCc1ccc(Cc2cnc3nc(N)nc(N)c3c2C)cc1CC | 97% | 0% |  |
| COc1ccc(Cc2c(Cl)nc3nc(N)nc(N)c3c2C)cc1 | 94% | 3% |  |
| CN(c1ccc(NC(=O)Nc2cc(C(C)(C)C)on2)cc1)c1ccnc(NCCN2CCOCC2)n1.O=C(O)C(F)(F)F | 95% | 18% | 51 |
| O=C(O)C(F)(F)F.c1cc(-c2ccc(CN3CCN(c4ccncc4)CC3)cc2)cc(-c2nc3ccccc3[nH]2)c1 | 100% | 100% | 61 |
| Cl.Nc1c2c(nc3ccc(NC(=O)CCCc4ccccc4)cc13)CCCC2 | 100% | 42% | 73 |
| CC(C)(C)c1ccc(C(=O)N2CCC3(CC2)C(=O)N(CC(=O)NCC2CCCO2)CN3c2ccccc2)cc1 (stereo not given) | 100% | 100% | 8 |
| COc1ccc2c(CNCCCCCCNCc3c(OC)ccc4cc(OC)ccc34)c(OC)ccc2c1.CS(=O)(=O)O | 100% | 79% |  |
| COc1ccc2nccc([C@@H](O)CN3CCC(NCc4ccc(OC)c(NC=O)c4)CC3)c2c1 | 97% | 0% | 0 |
| O=C(O)C(F)(F)F.O=C1CCCN1CCCNCc1cccc(-c2ccc(-c3nc4cc(C(F)(F)F)ccc4[nH]3)s2)c1 | 100% | 99% | 19 |
| COCCOc1ccc(Nc2nccc(-c3c(-c4cccc(NC(=O)c5c(F)cccc5F)c4)nn4ccccc34)n2)cc1Cl | 99% | 97% | 53 |
